Results from the antibiotic and cytotoxicity screens of Wong et al. (2023).
Among all 39,000 compounds or so, about 3,300 (8.5%) were called active. This is one part of a sample in which actives are shown more often than they occur.

test system: HepG2; assay: cytotoxicity call (relative viability < 0.9); conditions: 10 µM

Question: With `O=C(O)c1ccc(-c2ccccc2)cc1` as the molecule, how does the cytotoxicity call read?
Answer: inactive

Question: `C=CC1=C(C)C(=Cc2[nH]c(Cc3[nH]c(C=C4NC(=O)C(C)=C4C=C)c(C)c3CCC(=O)O)c(CCC(=O)O)c2C)NC1=O` was tested. Which cytotoxicity call did it give?
Answer: inactive

Question: For `Cc1ccc(S(=O)(=O)Nc2ccc3c(c2)C(=O)N([C@H](C)CO)C[C@H](C)[C@@H](CN(C)S(=O)(=O)c2ccc(F)cc2)OCCCC[C@H](C)O3)cc1`, which cytotoxicity call is on record?
Answer: inactive

Question: For `COCC#Cc1cnc2c(c1)C(=O)N([C@@H](C)CO)C[C@H](C)[C@H](CN(C)S(=O)(=O)c1cn(C)cn1)O2`, which cytotoxicity call is on record?
Answer: inactive

Question: With `C[C@@H]1CN([C@@H](C)CO)S(=O)(=O)c2ccc(/C=C/c3ccccc3)cc2O[C@H]1CN(C)C(=O)Nc1cc(F)ccc1F` as the molecule, how does the cytotoxicity call read?
Answer: inactive

Question: How did the cytotoxicity call turn out when `CCC(C)(C)C(=O)C(=O)N1CCCC[C@H]1C(=O)O[C@@H](CCc1ccc(OC)c(OC)c1)c1cccc(OCC(=O)NCCc2ccc(O)cc2)c1` was run?
Answer: inactive

Question: With `C[C@H](CO)N1C[C@H](C)[C@@H](CN(C)Cc2ccc(C(=O)Nc3ccccc3N)cc2)Oc2ccc(NC(=O)Nc3ccc4c(c3)OCO4)cc2CC1=O` as the molecule, how does the cytotoxicity call read?
Answer: inactive

Question: For `C[C@H](CO)N1C[C@H](C)[C@H](CN(C)C(=O)CN2CCOCC2)Oc2cc(C#Cc3cccc(F)c3)ccc2S1(=O)=O`, which cytotoxicity call is on record?
Answer: inactive

Question: Which cytotoxicity call does the source give for `COc1ccc2c3c([nH]c2c1)[C@@H](CO)N(C[C@]13CCN(CC1)Cc1ccccc1)S(=O)(=O)c1cn(cn1)C` here?
Answer: inactive

Question: For `Cc1noc(C)c1S(=O)(=O)Nc1ccc2c(c1)CC(=O)N([C@H](C)CO)C[C@H](C)[C@H](CN(C)CC1CC1)O2`, which cytotoxicity call is on record?
Answer: inactive

Question: `C[C@@H]1CCCCO[C@H](CN(C)CC2CCCCC2)[C@@H](C)CN([C@H](C)CO)C(=O)c2cc(NC(=O)Nc3ccc(F)cc3)ccc2O1` was tested. Which cytotoxicity call did it give?
Answer: inactive

Question: With `Cc1ccc(S(=O)(=O)Nc2ccc3c(c2)C(=O)N([C@H](C)CO)C[C@H](C)[C@H](CN(C)Cc2ccc(-c4ccccc4)cc2)O3)cc1` as the molecule, how does the cytotoxicity call read?
Answer: active

Question: How did the cytotoxicity call turn out when `CNC(=O)C[C@H]1CC[C@@H]2[C@H](COC[C@H](O)CN2C(=O)Nc2ccc3c(c2)OCO3)O1` was run?
Answer: inactive

Question: `C[C@@H]1CCCCO[C@@H](CN(C)S(=O)(=O)c2ccc(F)cc2)[C@H](C)CN([C@@H](C)CO)C(=O)c2cc(NC(=O)C3CCCCC3)ccc2O1` was tested. Which cytotoxicity call did it give?
Answer: inactive

Question: How did the cytotoxicity call turn out when `C[C@H]1CN([C@@H](C)CO)C(=O)Cc2cc(NS(=O)(=O)c3ccccc3)ccc2O[C@@H]1CN(C)Cc1ccc(Oc2ccccc2)cc1` was run?
Answer: inactive

Question: Which cytotoxicity call does the source give for `O=C(C[C@H]1CC[C@@H]2[C@H](COC[C@@H](O)CN2S(=O)(=O)c2ccccc2)O1)N[C@@H]1CCN(Cc2ccccc2)C1` here?
Answer: inactive

Question: For `COc1ccc(CN(C)C[C@@H]2OCCCC[C@H](C)Oc3ccc(NC(=O)Nc4ccc(OC)cc4)cc3C(=O)N([C@H](C)CO)C[C@H]2C)cc1`, which cytotoxicity call is on record?
Answer: inactive

Question: `Cc1noc(C)c1S(=O)(=O)N(C)C[C@H]1Oc2ccc(NS(=O)(=O)c3ccc(F)cc3)cc2CC(=O)N([C@@H](C)CO)C[C@H]1C` was tested. Which cytotoxicity call did it give?
Answer: inactive

Question: How did the cytotoxicity call turn out when `C[C@@H]1CN([C@@H](C)CO)C(=O)c2c(c3ccccc3n2C)-c2ccccc2CO[C@H]1CN(C)Cc1cccc(C(F)(F)F)c1` was run?
Answer: inactive

Question: `C[C@@H]1CN([C@@H](C)CO)S(=O)(=O)c2ccc(C#Cc3ccncc3)cc2O[C@@H]1CN(C)C(=O)C1CCC1` was tested. Which cytotoxicity call did it give?
Answer: inactive

Question: With `C[C@@H]1O[C@@H](O[C@@H]2C=C(CO)[C@H]3[C@H](O[C@@H]4O[C@H](CO)[C@@H](O)[C@H](O)[C@H]4O)OC=C[C@H]32)[C@H](O)[C@H](O)[C@H]1OC(=O)/C=C/c1ccccc1` as the molecule, how does the cytotoxicity call read?
Answer: inactive

Question: For `C[C@H]1CN([C@@H](C)CO)C(=O)c2cc(NC(=O)CCN3CCOCC3)ccc2O[C@H]1CN(C)Cc1ccc(C(=O)O)cc1`, which cytotoxicity call is on record?
Answer: inactive

Question: With `O=C(Oc1ccc(C2CCCCC2)cc1)c1cccs1` as the molecule, how does the cytotoxicity call read?
Answer: inactive

Question: For `Cc1[nH]c(=O)[nH]c(=O)c1S(=O)(=O)N1CCC(C(=O)NCCC(C)C)CC1`, which cytotoxicity call is on record?
Answer: inactive

Question: For `C[C@@H]1CN([C@H](C)CO)C(=O)c2cc(NC(=O)Nc3ccc4c(c3)OCO4)ccc2O[C@@H]1CN(C)C(=O)Nc1cccc2ccccc12`, which cytotoxicity call is on record?
Answer: inactive

Question: `C[C@H]1CN([C@@H](C)CO)C(=O)c2cc(/C=C/c3ccccc3)cnc2O[C@@H]1CN(C)C(=O)c1cnccn1` was tested. Which cytotoxicity call did it give?
Answer: inactive

Question: For `CCNC(=O)[C@@H]1CCCN1C(=O)[C@H](CCCNC(=N)N)NC(=O)[C@H](CC(C)C)NC(=O)[C@@H](COC(C)(C)C)NC(=O)[C@H](Cc1ccc(O)cc1)NC(=O)[C@H](CO)NC(=O)[C@H](Cc1c[nH]c2ccccc12)NC(=O)[C@H](Cc1cnc[nH]1)NC(=O)[C@H]1CCC(=O)N1`, which cytotoxicity call is on record?
Answer: inactive

Question: Which cytotoxicity call does the source give for `COc1ccc(S(=O)(=O)N(C)C[C@H]2Oc3ccc(NC(=O)Nc4cccc5ccccc45)cc3C(=O)N([C@H](C)CO)C[C@H]2C)cc1` here?
Answer: inactive

Question: Which cytotoxicity call does the source give for `C[C@@H]1CN([C@@H](C)CO)C(=O)c2cccc(NC(=O)Nc3ccccc3)c2O[C@@H]1CN(C)Cc1ccc(-c2ccccc2)cc1` here?
Answer: active

Question: Which cytotoxicity call does the source give for `COc1ccc2c3c([nH]c2c1)[C@H](CO)N(C[C@]13CCN(CC1)Cc1ccc(cc1)F)C(=O)Nc1ccc(cc1)F` here?
Answer: active

Question: For `CN1CCN(C(=O)C[C@H]2CC[C@@H]3[C@H](COC[C@H](O)CN3C(=O)C3CCOCC3)O2)CC1`, which cytotoxicity call is on record?
Answer: inactive

Question: With `Cc1ccc(-c2ccc3c(c2)O[C@@H](CN(C)C(=O)Nc2ccc(C(F)(F)F)cc2)[C@@H](C)CN([C@@H](C)CO)S3(=O)=O)cc1` as the molecule, how does the cytotoxicity call read?
Answer: inactive

Question: Which cytotoxicity call does the source give for `C[C@H](CO)N1C[C@H](C)[C@@H](CN(C)Cc2ccc3c(c2)OCO3)OCCCC[C@H](C)Oc2ccc(NC(=O)C3CCCCC3)cc2C1=O` here?
Answer: inactive

Question: `C[C@@H]1CCCCO[C@H](CN(C)C(=O)Nc2ccc(C(F)(F)F)cc2)[C@@H](C)CN([C@@H](C)CO)C(=O)c2cc(NC(=O)c3ccccc3)ccc2O1` was tested. Which cytotoxicity call did it give?
Answer: inactive

Question: With `CN1C(=O)c2cc(NC(=O)c3cnccn3)ccc2OC[C@H]2O[C@@H](CC(=O)N[C@H]3CCN(Cc4ccccc4)C3)CC[C@H]21` as the molecule, how does the cytotoxicity call read?
Answer: inactive

Question: With `C[C@H](CO)N1C[C@H](C)[C@@H](CN(C)Cc2ccc(Cl)c(Cl)c2)Oc2ccc(NS(=O)(=O)c3ccccc3)cc2C1=O` as the molecule, how does the cytotoxicity call read?
Answer: inactive

Question: How did the cytotoxicity call turn out when `O=C(Nc1nccs1)[C@@H]1[C@@H](CO)[C@@H]2Cn3c(cccc3=O)[C@H]1N2C(=O)C1CC1` was run?
Answer: inactive

Question: Which cytotoxicity call does the source give for `Cc1ccc(S(=O)(=O)[N-]Cl)cc1.[Na+]` here?
Answer: inactive

Question: Which cytotoxicity call does the source give for `COc1ccccc1OCC(O)COC(N)=O` (centres undefined) here?
Answer: active

Question: Which cytotoxicity call does the source give for `C[C@H](CO)N1C[C@H](C)[C@@H](CN(C)C(=O)Cc2ccccc2)OCCCC[C@H](C)Oc2ccc(NS(=O)(=O)c3ccc(F)cc3)cc2C1=O` here?
Answer: inactive

Question: How did the cytotoxicity call turn out when `COc1ccc([Si](C)(C)[C@@H]2[C@@H](CCn3cc(CCO)nn3)O[C@]3(C(=O)N(Cc4cccc(N5C(=O)c6cccc7cccc5c67)c4)c4ccccc43)[C@H]2C)cc1` was run?
Answer: active

Question: Which cytotoxicity call does the source give for `COCC#Cc1cnc2c(c1)C(=O)N([C@@H](C)CO)C[C@H](C)[C@@H](CN(C)C(=O)Nc1ccccc1OC)O2` here?
Answer: inactive

Question: With `C[C@@H]1CN([C@H](C)CO)C(=O)Cc2cc(NC(=O)Cc3cn(C)c4ccccc34)ccc2O[C@@H]1CN(C)Cc1ccc(Cl)c(Cl)c1` as the molecule, how does the cytotoxicity call read?
Answer: active

Question: How did the cytotoxicity call turn out when `C[C@H]1CN([C@@H](C)CO)C(=O)c2cccc(NC(=O)Nc3cccc4ccccc34)c2O[C@@H]1CN(C)S(=O)(=O)c1ccc(F)cc1` was run?
Answer: active

Question: For `COc1ccc(S(=O)(=O)Nc2ccc3c(c2)C(=O)N([C@H](C)CO)C[C@H](C)[C@@H](CN(C)C(=O)Nc2c(C)noc2C)OCCCC[C@@H](C)O3)cc1`, which cytotoxicity call is on record?
Answer: inactive

Question: For `C[C@@H]1CN([C@@H](C)CO)S(=O)(=O)c2ccc(C#CCN(C)C)cc2O[C@H]1CN(C)Cc1ccc(F)cc1`, which cytotoxicity call is on record?
Answer: inactive

Question: For `CCOC(=O)C(C)(C)Oc1ccc(Cl)cc1`, which cytotoxicity call is on record?
Answer: inactive

Question: `C[C@@H]1CN([C@H](C)CO)C(=O)c2cccc(NC(=O)C3CC3)c2O[C@@H]1CN(C)S(=O)(=O)c1ccc(F)cc1` was tested. Which cytotoxicity call did it give?
Answer: inactive

Question: For `CCC(=O)NCc1nccc(N(C)C)n1`, which cytotoxicity call is on record?
Answer: inactive

Question: Which cytotoxicity call does the source give for `O=C(C[C@@H]1C=C[C@H](NS(=O)(=O)c2ccccc2F)[C@@H](CO)O1)NCCCN1CCOCC1` here?
Answer: inactive

Question: `C[C@@H]1CCCCO[C@@H](CN(C)C(=O)Nc2ccccc2)[C@@H](C)CN([C@H](C)CO)C(=O)c2cc(NC(=O)Nc3ccc(F)cc3)ccc2O1` was tested. Which cytotoxicity call did it give?
Answer: inactive

Question: How did the cytotoxicity call turn out when `COc1ccc(NC(=O)N(C)C[C@H]2Oc3c(NS(=O)(=O)c4cn(C)cn4)cccc3C(=O)N([C@H](C)CO)C[C@@H]2C)cc1` was run?
Answer: inactive

Question: `CN1C(=O)c2cc(NS(=O)(=O)c3ccc(F)cc3)ccc2OC[C@H]2O[C@@H](CC(=O)Nc3cccc4ccccc34)CC[C@@H]21` was tested. Which cytotoxicity call did it give?
Answer: inactive

Question: How did the cytotoxicity call turn out when `CC(C)NC(=O)N(C)C[C@@H]1Oc2ncc(-c3ccc(C(=O)N(C)C)cc3)cc2C(=O)N([C@H](C)CO)C[C@@H]1C` was run?
Answer: inactive

Question: With `C[C@@H]1CN([C@@H](C)CO)C(=O)c2cccc(NC(=O)Nc3ccc(F)cc3)c2O[C@H]1CN(C)Cc1ccc(C(F)(F)F)cc1` as the molecule, how does the cytotoxicity call read?
Answer: inactive

Question: Which cytotoxicity call does the source give for `Cc1cc(C(=O)Nc2cccc3c2O[C@H](CN(C)Cc2ccc4c(c2)OCO4)[C@@H](C)CN([C@H](C)CO)C3=O)n(C)n1` here?
Answer: inactive

Question: For `C[C@@H]1CCCCO[C@@H](CN(C)CC2CCCCC2)[C@H](C)CN([C@@H](C)CO)C(=O)c2cc(NC(=O)NC3CCCCC3)ccc2O1`, which cytotoxicity call is on record?
Answer: inactive

Question: With `C[C@@H]1CN([C@H](C)CO)C(=O)c2cc(NC(=O)Nc3ccc(C(F)(F)F)cc3)ccc2O[C@H]1CN(C)S(C)(=O)=O` as the molecule, how does the cytotoxicity call read?
Answer: inactive

Question: With `C[C@@H]1CN([C@@H](C)CO)C(=O)Cc2cc(NC(=O)Nc3ccc(F)cc3)ccc2O[C@@H]1CN(C)Cc1ccc(C(=O)Nc2ccccc2N)cc1` as the molecule, how does the cytotoxicity call read?
Answer: active

Question: How did the cytotoxicity call turn out when `C#CC1(O)CCC2C3CCC4=C(CCC(=O)C4)C3CCC21C` (centres undefined) was run?
Answer: inactive

Question: With `Cc1ccc(S(=O)(=O)N(C)C[C@H]2OCCCC[C@@H](C)Oc3ccc(NC(=O)Nc4c(C)noc4C)cc3C(=O)N([C@H](C)CO)C[C@H]2C)cc1` as the molecule, how does the cytotoxicity call read?
Answer: inactive

Question: How did the cytotoxicity call turn out when `C[C@H](CO)N1C[C@H](C)[C@@H](CN(C)C(=O)NC2CCCCC2)OCCCC[C@H](C)Oc2ccc(NC(=O)NC3CCCCC3)cc2C1=O` was run?
Answer: inactive

Question: For `CO[C@H]1CN(C)C(=O)c2cc(NC(=O)Nc3ccccc3)ccc2OC[C@H](C)N(C(=O)CN(C)C)C[C@H]1C`, which cytotoxicity call is on record?
Answer: inactive

Question: How did the cytotoxicity call turn out when `C[C@@H]1CN([C@@H](C)CO)C(=O)Cc2cc(NS(=O)(=O)c3ccc(Cl)cc3)ccc2O[C@@H]1CN(C)Cc1ccc(Cl)c(Cl)c1` was run?
Answer: active

Question: Which cytotoxicity call does the source give for `C[C@@H]1CN([C@H](C)CO)S(=O)(=O)c2ccc(-c3cccc(C#N)c3)cc2O[C@H]1CN(C)C(=O)c1ccncc1` here?
Answer: inactive

Question: How did the cytotoxicity call turn out when `COc1ccc2c3c([nH]c2c1)[C@@H](CO)N(C[C@]13CCN(CC1)CC1CCCC1)C(=O)Nc1cccc(c1)F` was run?
Answer: active

Question: How did the cytotoxicity call turn out when `C[C@H](CO)N1C[C@H](C)[C@@H](CN(C)Cc2ccc(C(F)(F)F)cc2)Oc2ccc(NC(=O)Nc3ccccc3)cc2C1=O` was run?
Answer: active

Question: For `Cc1cn([C@H]2O[C@@H](CO)[C@H](O)[C@H]2F)c(=O)[nH]c1=O`, which cytotoxicity call is on record?
Answer: inactive

Question: Which cytotoxicity call does the source give for `C[C@@H]1CN([C@H](C)CO)C(=O)c2cccc(NC(=O)Nc3ccc(C(F)(F)F)cc3)c2O[C@@H]1CN(C)C(=O)Nc1ccccc1` here?
Answer: active
